“And” between values parts separate entries of the source, which are not always exact repeats. Identical values can stand only once. Results filed as inconclusive are left out. Some structures have more than one record in an assay (separate samples or runs), and their calls can disagree. The source made the active and inactive calls. Unless noted, calls come from the whole dose curve; as a rule, active = well fitted curve in the direction sought with a large enough effect in the repeat runs; inconclusive = weak or mixed curves; inactive = no such curve, though single readings can be large; an effect the other way counts as inactive or inconclusive.

A short description of assay [1]: A CellTox Green Cytotoxicity Assay to monitor cytotoxicity in HEK293 cells - 32 hour (AID 1224881). Note: nearly all actives have a fitted effect of over 40% in size. Note: potency is the fitted concentration of half-maximal effect. To be noted: CellTox Green fluorescence; series mostly up to 76.8 µM. In outline: (§1)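 Real-time, in one plate: 600 HEK293 cells/well with dead-cell DNA dye, pinned compound after 5 h, 37 C incubation over 40 h; viable cells give no appreciable fluorescence.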
The nature of assay [2]: A CellTox Green Cytotoxicity Assay to monitor cytotoxicity in HepG2 cells - 0 hour (AID 1224882). Note: nearly all actives have a fitted effect of over 35% in size. Note: potency is the fitted concentration of half-maximal effect. To be noted: CellTox Green fluorescence; series mostly up to 76.8 µM. The gist of the method: (§2)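 Cytotoxicity was tracked as dead-cell DNA fluorescence in HepG2 cells treated with test compounds at 37 C; each time-point value comes from one kinetic series spanning 0, 8, 16, 24, 32 and 40 h.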

Assay [3] is described as follows: A CellTox Green Cytotoxicity Assay to monitor cytotoxicity in HepG2 cells - 32 hour (AID 1224883). Note: nearly all actives have a fitted effect of over 50% in size. Note: potency is the fitted concentration of half-maximal effect. Particulars: CellTox Green fluorescence; series mostly up to 76.8 µM. In outline:
as §2

A short description of assay [4]: A CellTox Green Cytotoxicity Assay to monitor cytotoxicity in HEK293 cells - 8 hour (AID 1224884). Note: nearly all actives have a fitted effect of over 35% in size. Note: potency is the fitted concentration of half-maximal effect. Particulars: CellTox Green fluorescence; series mostly up to 76.8 µM. The gist of the method:
as §1

Assay [5] can be described thus: qHTS RealTime-Glo MT Cell Viability Assay in HepG2 cells - 16 hour (AID 1224885). Note: nearly all actives have a fitted effect of over 50% in size. Note: potency is the fitted concentration of half-maximal effect. To be noted: RealTime-Glo luminescence; series mostly up to 76.8 µM. In outline: (§3)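 Compound treatment began 5 h after plating HepG2 cells (600/well) with NanoLuc luciferase and prosubstrate. Plates stayed at 37 C for 40 h; luminescence was captured at six time points, 0 h through 40 h.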
Background: qHTS replaces the single test concentration by a dilution series.

Assay [6] can be described thus: qHTS RealTime-Glo MT Cell Viability Assay in HEK293 cells - 24 hour (AID 1224886). Note: nearly all actives have a fitted effect of over 50% in size. Note: potency is the fitted concentration of half-maximal effect. Particulars: RealTime-Glo luminescence; series mostly up to 76.8 µM. The gist of the method:
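Quantitative high-throughput screen of the Tox21 10K library in HEK293: cells and RealTime-Glo reagents plated together, compound added at 5 h, luminescence monitored through 40 h at 37 C.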

Assay [7] can be described thus: qHTS RealTime-Glo MT Cell Viability Assay in HEK293 cells - 8 hour (AID 1224887). Note: nearly all actives have a fitted effect of over 50% in size. Note: potency is the fitted concentration of half-maximal effect. Particulars: RealTime-Glo luminescence; series mostly up to 76.8 µM. The gist of the method:
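Kinetic, non-lysing viability readout. Seed HEK293 (600/well) with reagent, incubate 5 h at 37 C/5% CO2, pin 23 nL compound in DMSO, incubate at 37 C, read luminescence at 0, 8, 16, 24, 32, 40 h.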

Assay [8] is described as follows: A CellTox Green Cytotoxicity Assay to monitor cytotoxicity in HEK293 cells - 16 hour (AID 1224888). Note: nearly all actives have a fitted effect of over 35% in size. Particulars: CellTox Green fluorescence; series mostly up to 76.8 µM. The gist of the method:
as §1

A short description of assay [9]: qHTS RealTime-Glo MT Cell Viability Assay in HepG2 cells - 0 hour (AID 1224889). Note: nearly all actives have a fitted effect of over 50% in size. To be noted: RealTime-Glo luminescence; series mostly up to 76.8 µM. In outline:
as §3

Assay [10] can be described thus: A CellTox Green Cytotoxicity Assay to monitor cytotoxicity in HepG2 cells - 8 hour (AID 1224890). Note: nearly all actives have a fitted effect of over 45% in size. Note: potency is the fitted concentration of half-maximal effect. Particulars: CellTox Green fluorescence; series mostly up to 76.8 µM. The gist of the method:
as §2

A short description of assay [11]: qHTS assay to identify small molecule antagonists of the estrogen receptor alpha (ER-alpha) signaling pathway using the BG1 cell line in the presence of 0.1 nM 17-beta-estradiol - cell viability counter screen (AID 1259241). Note: nearly all actives have a fitted effect of over 40% in size. Particulars: VM7Luc4E2 (BG1) viability, CellTiter-Fluor protease, 22 h, 0.1 nM estradiol agonist added; series mostly up to 92.4 µM. The gist of the method: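 Following 5 days in phenol red-free medium with charcoal-stripped serum, VM7Luc4E2 cells received test compounds alongside 0.1 nM 17beta-estradiol (final) at 37C for 22 hr. Live cells were then quantified via protease-substrate fluorescence.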

Assay [12] has as its target Estrogen receptor (Homo sapiens) (UniProt P03372). Description: qHTS assay to identify small molecule antagonists of the estrogen receptor alpha (ER-alpha) signaling pathway using the BG1 cell line in the presence of 0.1 nM 17-beta-estradiol (AID 1259244). Note: nearly all actives have a fitted effect of over 50% in size. Note: potency is the fitted concentration of half-maximal effect. Particulars: VM7Luc4E2 (BG1) ERE-luciferase, antagonist mode, 0.1 nM E2, 22 h; series mostly up to 92.4 µM. In outline:
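Luciferase signal from VM7Luc4E2 ERE-reporter cells, co-dosed with test compound and 0.1 nM final 17beta-estradiol for 22 h, read with ONE-Glo.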

Assay [13] can be described thus: qHTS assay to identify small molecule HDAC inhibitors - cell viability counter screen (AID 1259365). Note: nearly all actives have a fitted effect of over 50% in size. To be noted: HCT-116 viability, CellTiter-Glo ATP luminescence, 2 h; series mostly up to 92.4 µM. The gist of the method: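 HCT-116 wild-type, overnight attachment; 2hr drug exposure, 37C; CellTiter-Glo luminescent ATP readout after 30min RT.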
Assay [14] is described as follows: qHTS assay to identify small molecule agonists of the sonic hedgehog signaling (Shh) pathway - cell viability counter screen (AID 1259366). Note: nearly all actives have a fitted effect of over 50% in size. Note: potency is the fitted concentration of half-maximal effect. Particulars: NIH/3T3 Gli1-Luc viability, CellTiter-Fluor, 24 h; series mostly up to 92.4 µM. In outline:
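Compounds in DMSO were pin-transferred onto 3T3 Gli1-Luc cells that had settled 4hr; plates then stood 24hr at 37C and 5% CO2. One hour before the end, CellTiter-Fluor was added and fluorescence recorded.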

The nature of assay [15]: qHTS assay to identify small molecule antagonists of the sonic hedgehog signaling (Shh) pathway - cell viability counter screen (AID 1259367). Note: nearly all actives have a fitted effect of over 55% in size. Note: potency is the fitted concentration of half-maximal effect. To be noted: NIH/3T3 Gli1-Luc viability, CellTiter-Fluor, 24 h; series mostly up to 92.4 µM. The gist of the method:
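CellTiter-Fluor signal in conditioned medium-stimulated 3T3 Gli1-Luc cells, 23 hr compound exposure, 37C.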

Assay [16] can be described thus: qHTS assay to identify small molecule agonists of the sonic hedgehog signaling (Shh) pathway (AID 1259368; calls by dose curve;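 note: NIH/3T3-derived 3T3Gli1-Luc cells carrying a stable Gli1-driven firefly luciferase reporter; nearly all actives have a fitted effect of over 15% in size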). Particulars: NIH/3T3 Gli1-Luc reporter, luciferase, 24 h; series mostly up to 92.4 µM. The gist of the method:
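Following a 24 hr incubation with DMSO-dissolved compounds at 37 C, 5% CO2, Gli1-Luc NIH/3T3-derived cells received luciferase reagent for 30 min at room temperature prior to luminescence measurement.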

The nature of assay [17]: qHTS assay to identify small molecule antagonists of the sonic hedgehog signaling (Shh) pathway (AID 1259369; calls by dose curve; note: nearly all actives have a fitted effect of over 45% in size; note: potency is the fitted concentration of half-maximal effect). To be noted: NIH/3T3 Gli1-Luc reporter, Shh antagonist, luminescence 24 h; series mostly up to 92.4 µM. In outline:
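Read-out is luminescence from a firefly luciferase gene controlled by the Gli1 response element, in 3T3Gli1-Luc cells pre-incubated 4hr then exposed to compounds and conditioned medium for 24hr.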

Assay [18] can be described thus: qHTS assay to identify small molecule HDAC inhibitors (AID 1259364).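 Note: wild-type HCT-116 cells with endogenous class I/II HDAC activity; top concentration of the series differs between compounds; nearly all actives have a fitted effect of over 45% in size.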 To be noted: HCT-116 HDAC-Glo I/II luminescence, 2 h; series mostly up to 92.4 µM. In outline: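 HCT-116 wt cells, 1,500/well, overnight attach. Compounds (DMSO) 2 h, 37 °C. HDAC-Glo I/II, 30 min RT. Luminescence.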
A short description of assay [19]: qHTS assay to identify small molecule antagonists of the androgen receptor (AR) signaling pathway using the MDA cell line in the presence of 0.5 nM R1881 - cell viability counter screen (AID 1259242). Note: nearly all actives have a fitted effect of over 45% in size. Note: potency is the fitted concentration of half-maximal effect. To be noted: MDA-kb2 viability, CellTiter-Fluor protease fluorescence, 16 h; series mostly up to 92.4 µM. In outline: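 Cells seeded at 3,000/well and allowed 5 hr at 37C, 0% CO2 before compound transfer and R1881 (0.5 nM final) addition; 16 hr later, live-cell protease fluorescence indicated cytotoxicity.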

Assay [20] is described as follows: qHTS assay to identify small molecule phospholipidosis (PLD) inducers (AID 1259344; active = well fitted curve in the direction sought with a large enough effect; an effect the other way counts as inactive or inconclusive). To be noted: HepG2 phospholipidosis, LipidTOX Red imaging, 24 h; series mostly up to 38.3 µM. The gist of the method: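 Accumulated phospholipid, stained red by LipidTOX during 24 h compound treatment of HepG2 cells at 37 C, is quantified from images as pit number and intensity, normalised per cell using Hoechst-stained nuclei.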

Sequence of Estrogen receptor (Homo sapiens) (P03372 whole entry, looked up): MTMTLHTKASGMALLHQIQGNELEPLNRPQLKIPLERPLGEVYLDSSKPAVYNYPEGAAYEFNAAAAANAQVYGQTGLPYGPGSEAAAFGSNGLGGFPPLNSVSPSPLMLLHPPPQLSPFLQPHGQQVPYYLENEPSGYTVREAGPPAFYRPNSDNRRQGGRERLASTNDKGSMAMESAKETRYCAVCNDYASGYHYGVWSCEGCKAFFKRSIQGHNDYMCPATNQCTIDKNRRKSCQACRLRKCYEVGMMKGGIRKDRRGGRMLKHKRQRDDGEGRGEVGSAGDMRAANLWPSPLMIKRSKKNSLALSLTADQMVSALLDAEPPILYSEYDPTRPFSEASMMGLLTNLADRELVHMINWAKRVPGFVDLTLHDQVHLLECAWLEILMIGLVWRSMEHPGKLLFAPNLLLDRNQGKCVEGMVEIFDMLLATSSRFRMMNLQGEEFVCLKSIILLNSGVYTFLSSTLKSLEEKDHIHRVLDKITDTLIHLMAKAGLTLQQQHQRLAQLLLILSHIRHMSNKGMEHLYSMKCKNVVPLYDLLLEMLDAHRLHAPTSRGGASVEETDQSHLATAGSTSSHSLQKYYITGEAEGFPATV

For `COC(=O)c1sccc1S(=O)(=O)NC(=O)Nc1nc(C)nc(OC)n1`, the Potency result in [1], in assay [2], in assay [3], in [4], in [5] and in [6] was “inactive” throughout. Besides, the Potency entry in [7], in assay [8], in assay [9], in assay [10], in assay [11] and in [12] was “inactive” each time. Moreover, the Potency result in [14], in [15], in [16] and in [17] was “inactive” each time. Further, the molecule was classed as inactive in [13].
As to `CCN(CC)N=O`, the Potency entry in assay [1], in assay [2], in [3], in assay [4], in assay [5] and in assay [6] was “inactive” throughout. The Potency result in [7], in [8], in assay [9], in assay [10], in assay [11] and in assay [18] was “inactive” in each case. In addition, the Potency result in assay [14], in [15], in assay [16] and in assay [17] was “inactive” in each case. Further, the outcome in [13] was inactive.
With `Oc1cc(Cl)ccc1Oc1ccc(Cl)cc1Cl`, the Potency in assay [1] is 22.4 µM (active); in assay [2] it was 50.1 µM (active) and inactive; in [3], 43 µM (active) and 23.9 µM (active); in [4], 50.1 µM (active) and inactive; in assay [5] it was 22.4 µM (active) and 23.9 µM (active); in assay [6], 22.4 µM (active) and 23.9 µM (active). Besides, the Potency in assay [7] is 35.5 µM (active) and 23.9 µM (active); in assay [10], 22.4 µM (active) and 16.9 µM (active); in assay [19], 31.4 µM (active); in assay [14] it was 31.4 µM (active) and inactive; in [15], 31.4 µM (active) and inactive; in [17] it was 5.58 µM (active). Besides, the Potency result in [9], in [11] and in [16] was “inactive” throughout. The molecule was called inactive in assay [20] and in assay [13].
`CCC(C)(C)c1ccc(O)cc1`: the Potency in assay [1] is 49.5 µM (active) and 43.6 µM (active); in assay [10] it was “inactive and 43.6 µM (active)”. In addition, the Potency entry in assay [2], in [4], in [5], in assay [6], in [7] and in [9] was “inactive” throughout. The Potency entry in assay [11], in assay [19], in assay [12], in assay [18], in [14] and in [15] was “inactive” each time. Further, the Potency entry in assay [16] and in assay [17] was “inactive” throughout. The result in [20] and in assay [13] was inactive.
On to `Nc1c(Cl)cc([N+](=O)[O-])cc1Cl`, for which the Potency result in assay [1], in assay [2], in assay [4], in [5], in assay [6] and in assay [7] was “inactive” in each case. The Potency result in [8], in assay [9], in assay [10], in assay [11], in assay [19] and in assay [18] was “inactive” each time. Besides, the Potency result in assay [14], in assay [15], in assay [16] and in assay [17] was “inactive” in each case. Also, the Potency result in assay [12] is “inactive and 27.3 µM (active)”. Also, in [13], the result was inactive.
`N#Cc1cc(Br)c(O)c(Br)c1`: the Potency entry in assay [1], in assay [2], in assay [4], in assay [5], in assay [6] and in assay [7] was “inactive” in each case. The Potency entry in [8], in assay [9], in assay [10], in [11], in assay [18] and in [14] was “inactive” throughout. The Potency entry in assay [15] and in assay [16] was “inactive” each time. Also, the Potency is 61.1 µM (active) and 41.7 µM (active) in [12]; 15.3 µM (active) and 7.41 µM (active) in assay [17]. Moreover, in assay [13], the result was inactive.

The values are drawn from PubChem BioAssay (Tox21).
